The whole screen tested about 63,000 compounds, of which about 1,100 (1.7%) were called active. No stated cut-off is given here; in the data, active means cytotoxicity above about 50%; inactive means the rest. Shown is part of a subset that was picked to be rich in actives. Measured potencies and affinities stand elsewhere.
Assay: HPDE-C7 pancreatic duct cell viability loss – fluorescence, HTS (AID 430);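 further: cells exposed to compound for 48 hours before viability readout; 0% = vehicle and 100% = reference cytotoxic drug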
Conditions: HPDE-C7 pancreatic duct cells viability, at 10 µM, active compounds read high

Row | SMILES | cytotoxicity
1 | Cc1nnc(SC(=O)N2c3ccccc3Sc3ccccc32)s1 | -38% (inactive)
2 | COCCNS(=O)(=O)c1cccc2cccnc12 | -7.9% (inactive)
3 | COc1cc(NS(=O)(=O)c2cc(C)ccc2OC)c(OC)cc1Cl | -0.5% (inactive)
4 | CCCSc1nc(C)c(CC(=O)OCC)c(=O)[nH]1 | 4% (inactive)
5 | COc1ccccc1N1C(=O)C2C3C=CC(C3)C2C1=O (stereo not given) | -6% (inactive)
6 | O=C(CN1C(=O)c2ccccc2S1(=O)=O)N1CCN(Cc2ccc3c(c2)OCO3)CC1 | -4.2% (inactive)
7 | Oc1ccccc1-c1nnc(COc2ccc(Cl)cc2Cl)o1 | 35.9% (inactive)
8 | CCOc1ccc(N(CC(=O)Nc2ccccc2C)S(=O)(=O)c2c(C)noc2C)cc1 | 65.3% (active)
9 | CN(C)c1ccc(CNC(=O)C2CCN(S(=O)(=O)c3ccc4c(c3)CCC(=O)N4)CC2)cc1 | 3.1% (inactive)
10 | COc1ccc(Cc2nc(-c3ccc(NC(=O)c4cccnc4)cc3)no2)cc1 | 27.4% (inactive)
11 | O=C(CN1CCN(Cc2ccccc2)CC1)Nc1ccc(Cl)cn1 | 3.5% (inactive)
12 | OCCNCC(O)Cn1ccc2ccccc21 (stereo not given) | -15.1% (inactive)
13 | O=C1c2ccccc2-c2onc3ccc(NCc4ccco4)c1c23 | 62.1% (active)
14 | CCCCS(=O)(=O)/C=C\C1C2C=CC(C2)C1S(=O)(=O)CCCC (stereo not given) | -10.1% (inactive)
15 | CCNS(=O)(=O)c1ccc(NC(=O)c2ccccc2OCC)cc1 | 10.2% (inactive)
16 | O=C(COc1ccccc1)Nc1nc2ccccc2[nH]1 | -9.3% (inactive)
17 | CCCc1[nH]nc2c1C(c1cc(OC)cc(OC)c1)C(C#N)=C(N)O2 (stereo not given) | -4.3% (inactive)
18 | CCOC(=O)c1[nH]c(C)c(C(=O)N2CCN(c3cccc(Cl)c3)CC2)c1C | 13.5% (inactive)
19 | CCCC1COC(Cn2cncn2)(c2ccc(C)cc2)O1 (stereo not given) | -5.7% (inactive)
20 | c1csc(-c2ccc3ccccc3n2)c1 | 9.1% (inactive)

Row | SMILES | cytotoxicity
21 | COc1ccc(C2=NOC(C(=O)NCC(C)C)C2)cc1 (stereo not given) | -14.9% (inactive)
22 | O=C(CSCCSCC(=O)c1ccco1)c1ccco1 | 10.6% (inactive)
23 | COc1ccc(CNC(=O)C2CCCN2S(=O)(=O)c2ccccc2)cc1 (stereo not given) | -10.6% (inactive)
24 | CCc1nc(NC2CCCCC2)c(C#N)c2c1COC(C)(C)C2 | 63.4% (active)
25 | CCOC(=O)Nc1ccc2c(c1)N(C(=O)CCN1CCOCC1)c1ccccc1S2 | -7.9% (inactive)
26 | COC(=O)C1=C(C)NC(C)=C(C(=O)OC)C1c1cc2cc(C)ccc2[nH]c1=O | 2.9% (inactive)
27 | CCn1c(=O)c(C(=O)Nc2cccnc2)c(O)c2ccccc21 | 15.8% (inactive)
28 | COc1ccc(-c2cc(-c3cc(F)ccc3O)[nH]n2)cc1OC | 8.9% (inactive)
29 | O=C(O)CCc1cc(I)c(Oc2ccc(O)c(I)c2)c(I)c1 | 92.3% (active)
30 | O=C(NCc1nc2ncc(Br)cc2[nH]1)c1ccccc1 | -4.4% (inactive)
31 | Nc1nonc1-c1nc2ccccc2n1Cc1ccccc1 | -38.3% (inactive)
32 | CCN(CC)CCCN1C(=O)C(=O)/C(=C(/O)c2ccc(OC)c(Cl)c2)C1c1ccco1 (stereo not given) | 4.6% (inactive)
33 | COc1ccc(Oc2c(-c3ccc(O)cc3O)n[nH]c2C)cc1 | 26.3% (inactive)
34 | CC(=O)C1=C(C)OC(N)=C(C#N)C1c1ccco1 (stereo not given) | -2.2% (inactive)
35 | COc1ccc(C(C)=O)c2c(O)cccc12 | 9.1% (inactive)
36 | CCOC(=O)C1CCCN(C(=O)CN2CCN(Cc3ccc(Cl)cc3)C2=O)C1 (stereo not given) | -28.3% (inactive)
37 | CCOC(=O)N1CCN(CC(=O)Nc2c(C(=O)OC)[nH]c3cccc(Cl)c23)CC1 | -17.3% (inactive)
38 | O=C(NCC1CCCO1)C1CC(=O)N(c2ccc(F)c(Cl)c2)C1 (stereo not given) | 3.4% (inactive)
39 | CCOC(=O)CN(C(=O)CSc1nnc(-c2ccncc2)n1CCCN(C)C)c1ccccc1 | -4.8% (inactive)
40 | CCOC(=O)Cc1csc(NC(=O)CSc2ncnc3c2cnn3-c2ccc(OC)cc2)n1 | -6.9% (inactive)

Row | SMILES | cytotoxicity
41 | CCN1CCN(c2c(Cl)cccc2NC(=O)c2ccc(Br)o2)CC1 | 1.5% (inactive)
42 | COc1ccc(C2=NOC(C(=O)NCc3ccc(F)cc3)C2)cc1 (stereo not given) | 63.5% (active)
43 | O=C(c1ccc(COc2ccccc2Cl)o1)N1CCN(c2ccccc2)CC1 | -4.6% (inactive)
44 | CCN1C(=O)c2cccc3c(S(=O)(=O)Nc4ncccc4C)ccc1c23 | 23.7% (inactive)
45 | CC(C)(C)NC(=O)CSc1nnc(-c2ccco2)n1Cc1ccco1 | -15.8% (inactive)
46 | COc1ccc(CNC(=O)C2CC(c3ccc(OC)cc3)=NO2)cc1 (stereo not given) | 17.5% (inactive)
47 | O=C(NCc1cccs1)c1cc2ccccc2o1 | -2.4% (inactive)
48 | Cc1ccc2[nH]c(=O)c(CN(CCc3ccccc3)Cc3nnnn3CC3CCCO3)cc2c1 (stereo not given) | 9.4% (inactive)
49 | CCOC(=O)C(C)Oc1cccc2c(=O)n(CC(=O)NCc3ccco3)ccc12 (stereo not given) | 65.7% (active)
50 | CCOc1ccccc1Nc1nc(N)nc(CSc2nncn2C)n1 | -1.9% (inactive)
51 | CCCCn1c(-c2nonc2NC(=O)c2ccccc2Cl)nc2ccccc21 | 69.4% (active)
52 | O=C(Cc1cccs1)Nc1nc(-c2ccccc2)cs1 | -35.2% (inactive)
53 | Cc1c(NC(=O)c2ccc(=O)oc2)c(=O)n(-c2ccccc2)n1C | -6.7% (inactive)
54 | COc1ccc2c(c1)OC(O)(C(F)(F)F)CC2=O (stereo not given) | -3.3% (inactive)
55 | O=C(NC1CCCCCC1)c1c(O)c2ccccc2[nH]c1=O | -4.9% (inactive)
56 | CC(C)c1nnc(NC(=O)Cc2cccs2)s1 | 1.9% (inactive)
57 | CCOC(=O)c1sc2nc(NC(=O)C3CC3)sc2c1C | 16% (inactive)
58 | COc1ccc2nc(SCC(N)=O)[nH]c2c1 | -19.2% (inactive)
59 | CCCOc1c(OC)cccc1C1CC(=O)Nc2cc3c(cc21)OCCO3 (stereo not given) | 70.1% (active)
60 | COc1ccc(CCNS(=O)(=O)c2cccc(S(=O)(=O)N3CCCC3)c2)cc1OC | -3.9% (inactive)
